The source of these data is ChEMBL document CHEMBL3988442, “University of Dundee, Small-Polar-MMV Screening Library” (2021).

For some of these results: Results with a measured potency or affinity are listed apart.

Common to all, as to set-up: scale not given: direction of the effect not stated beside the values
For test [1], the target named is Protein translocase subunit SecA (Escherichia coli (strain K12)) (UniProt P10408). In words: Assay to Identify E. coli SecA ATPase Inhibitors. Type of test: functional. The following applies: 30 µM.
For test [2], the target named is T1, Ubiquitin-activating enzyme e1, putative (Leishmania donovani (strain BPK282A1)) (UniProt E9BSI1).
T1 sequence (whole entry): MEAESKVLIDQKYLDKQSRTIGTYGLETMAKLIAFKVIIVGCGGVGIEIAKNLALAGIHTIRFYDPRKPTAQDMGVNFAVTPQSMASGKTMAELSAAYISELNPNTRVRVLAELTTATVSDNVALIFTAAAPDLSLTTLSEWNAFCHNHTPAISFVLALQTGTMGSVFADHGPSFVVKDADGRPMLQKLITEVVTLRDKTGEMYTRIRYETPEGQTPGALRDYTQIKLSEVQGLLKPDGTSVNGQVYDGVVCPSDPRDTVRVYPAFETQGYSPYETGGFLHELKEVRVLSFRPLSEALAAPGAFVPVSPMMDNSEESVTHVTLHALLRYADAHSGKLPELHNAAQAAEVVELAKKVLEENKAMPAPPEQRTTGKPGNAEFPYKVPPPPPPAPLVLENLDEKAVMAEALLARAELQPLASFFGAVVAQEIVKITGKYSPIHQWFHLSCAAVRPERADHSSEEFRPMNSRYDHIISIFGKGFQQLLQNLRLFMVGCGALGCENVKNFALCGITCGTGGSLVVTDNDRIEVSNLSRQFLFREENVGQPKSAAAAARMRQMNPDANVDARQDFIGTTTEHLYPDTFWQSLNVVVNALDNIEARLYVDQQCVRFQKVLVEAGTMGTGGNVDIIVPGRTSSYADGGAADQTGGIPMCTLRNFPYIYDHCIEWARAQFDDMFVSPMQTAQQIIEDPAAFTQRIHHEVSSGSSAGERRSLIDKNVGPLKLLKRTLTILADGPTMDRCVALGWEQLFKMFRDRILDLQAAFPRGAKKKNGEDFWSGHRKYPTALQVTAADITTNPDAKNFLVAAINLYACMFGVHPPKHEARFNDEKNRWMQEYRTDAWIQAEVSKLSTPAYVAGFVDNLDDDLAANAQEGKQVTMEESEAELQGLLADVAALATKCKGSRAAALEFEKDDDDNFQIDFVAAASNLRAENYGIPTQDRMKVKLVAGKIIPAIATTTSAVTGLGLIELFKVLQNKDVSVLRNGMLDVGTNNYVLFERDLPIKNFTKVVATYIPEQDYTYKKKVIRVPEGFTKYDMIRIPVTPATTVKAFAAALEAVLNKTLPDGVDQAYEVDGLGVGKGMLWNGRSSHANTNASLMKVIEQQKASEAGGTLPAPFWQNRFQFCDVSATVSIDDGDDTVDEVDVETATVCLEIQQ
As to the kind of experiment: Leishmania donovani Ubiquitin Activating Enzyme (LdE1). Format: functional. The settings on record: 30 µM.

Test [3] addresses AMP-activated protein kinase, AMPK (Homo sapiens) (UniProt P54646+O43741+P54619+Q9UGJ0+Q9Y478+Q13131+Q9UGI9). In words: AMP-dependent Kinase enzyme assay. An in vitro enzyme assay that detects ADP turnover that is directly proportional to AMPK activity. This uses naive AMPK that is activated during the assay with MK-8722. The settings on record: 30 µM. Format: functional.
For test [4], the target named is Sialic acid-binding Ig-like lectin 9 (Homo sapiens) (UniProt Q9Y336). In words: Hs-Siglec9 ALPHAscreen SOP 20170721. The following applies: 10 µM. (Alpha assays give light when donor and acceptor beads are brought close together.)
A further test deals with Trypanosoma cruzi. As to the kind of experiment: Trypanosoma cruzi phosphomannomutase and mannose-1-phosphate guanylyltransferase assay. Format: functional. The settings on record: 10 µM.
In test [5] the target is T2, Arginase-2, mitochondrial (Homo sapiens) (UniProt P78540).
T2 sequence (whole entry): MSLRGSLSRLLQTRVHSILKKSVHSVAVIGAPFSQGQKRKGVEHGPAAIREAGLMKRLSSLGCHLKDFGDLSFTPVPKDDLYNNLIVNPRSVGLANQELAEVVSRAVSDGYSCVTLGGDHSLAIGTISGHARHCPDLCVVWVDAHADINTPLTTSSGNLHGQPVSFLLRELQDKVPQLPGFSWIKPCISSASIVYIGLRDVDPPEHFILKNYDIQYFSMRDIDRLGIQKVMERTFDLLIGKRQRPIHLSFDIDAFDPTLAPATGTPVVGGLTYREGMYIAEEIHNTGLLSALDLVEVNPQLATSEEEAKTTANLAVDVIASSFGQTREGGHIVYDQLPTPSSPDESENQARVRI
In words: in vitro enzyme assay to detect the production of urea directly proportional to the activity of Arginase II. Also: in the data most compounds retested in dose-response had high values. The following applies: 33.3 µM. Type of test: functional.

The target in test [6] is T3, Proteasome subunit beta (Trypanosoma cruzi) (UniProt O96673).
T3 sequence (whole entry): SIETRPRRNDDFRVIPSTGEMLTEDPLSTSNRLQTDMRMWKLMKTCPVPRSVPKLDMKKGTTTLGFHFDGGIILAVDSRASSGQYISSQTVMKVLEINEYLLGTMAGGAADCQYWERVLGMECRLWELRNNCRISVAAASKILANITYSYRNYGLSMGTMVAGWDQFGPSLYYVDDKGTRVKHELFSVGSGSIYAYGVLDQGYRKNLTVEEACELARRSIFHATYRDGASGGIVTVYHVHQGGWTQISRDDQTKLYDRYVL
As to the kind of experiment: Trypanosoma cruzi proteasome chymotrypsin-like activity (TcProtChymo) assay. Also: in the data most compounds retested in dose-response had high values. Format: functional. The following applies: 9.37 µM.

The species named for another test is Homo sapiens. As to the kind of experiment: To identify inhibition of the IFN signalling (Jak-Stat) pathway via expression of an eGFP reporter gene under the control of an IFN-stimulated response element (ISRE) containing MxA promoter. The settings on record: 30 µM. Type of test: functional. Background: A reporter such as luciferase makes a cellular process visible.

The target in test [7] is T4, Tyrosyl-tRNA synthetase, putative (Trypanosoma cruzi (strain CL Brener)) (UniProt Q4DSP6).
T4 sequence (whole entry): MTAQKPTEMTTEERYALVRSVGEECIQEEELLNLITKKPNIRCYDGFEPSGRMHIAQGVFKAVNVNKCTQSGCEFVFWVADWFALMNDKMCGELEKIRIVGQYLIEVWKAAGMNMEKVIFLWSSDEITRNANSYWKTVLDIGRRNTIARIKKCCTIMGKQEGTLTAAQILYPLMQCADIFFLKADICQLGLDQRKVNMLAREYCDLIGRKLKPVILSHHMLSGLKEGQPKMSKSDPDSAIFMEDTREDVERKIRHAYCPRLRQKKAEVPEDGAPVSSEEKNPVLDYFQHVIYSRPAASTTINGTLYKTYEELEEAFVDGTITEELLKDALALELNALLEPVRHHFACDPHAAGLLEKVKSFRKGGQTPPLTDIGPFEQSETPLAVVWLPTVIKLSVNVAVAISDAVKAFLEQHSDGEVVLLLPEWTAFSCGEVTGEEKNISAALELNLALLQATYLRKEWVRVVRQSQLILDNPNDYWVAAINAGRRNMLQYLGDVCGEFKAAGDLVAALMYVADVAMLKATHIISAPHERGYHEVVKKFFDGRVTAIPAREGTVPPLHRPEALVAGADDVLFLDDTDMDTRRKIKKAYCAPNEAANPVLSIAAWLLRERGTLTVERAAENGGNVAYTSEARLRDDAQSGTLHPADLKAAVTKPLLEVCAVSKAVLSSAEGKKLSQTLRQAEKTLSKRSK
As to the kind of experiment: Trypanosoma cruzi tyrosyl tRNA synthetase (TcYRS) _High Tyrosine SOP. Also: in the data most compounds retested in dose-response had high values. Format: functional. The following applies: 30 µM.

In test [8] the target is T4, Tyrosyl-tRNA synthetase, putative (Trypanosoma cruzi (strain CL Brener)). In words: Trypanosoma cruzi tyrosyl tRNA synthetase (TcYRS) SOP. Format: functional. The settings on record: 30 µM.
In test [9] the target is Chromo domain-containing protein 1 (Saccharomyces cerevisiae (strain ATCC 204508 / S288c) (Baker's yeast)) (UniProt P32657). As to the kind of experiment: ScCHD-1 Enzyme Inhibition Assay. Also: in the data most compounds retested in dose-response had high values. Format: functional. The settings on record: 30 µM.
Chromo domain-containing protein 1 (Saccharomyces cerevisiae (strain ATCC 204508 / S288c) (Baker's yeast)), sequence (P32657 whole entry, the tested form may be a part): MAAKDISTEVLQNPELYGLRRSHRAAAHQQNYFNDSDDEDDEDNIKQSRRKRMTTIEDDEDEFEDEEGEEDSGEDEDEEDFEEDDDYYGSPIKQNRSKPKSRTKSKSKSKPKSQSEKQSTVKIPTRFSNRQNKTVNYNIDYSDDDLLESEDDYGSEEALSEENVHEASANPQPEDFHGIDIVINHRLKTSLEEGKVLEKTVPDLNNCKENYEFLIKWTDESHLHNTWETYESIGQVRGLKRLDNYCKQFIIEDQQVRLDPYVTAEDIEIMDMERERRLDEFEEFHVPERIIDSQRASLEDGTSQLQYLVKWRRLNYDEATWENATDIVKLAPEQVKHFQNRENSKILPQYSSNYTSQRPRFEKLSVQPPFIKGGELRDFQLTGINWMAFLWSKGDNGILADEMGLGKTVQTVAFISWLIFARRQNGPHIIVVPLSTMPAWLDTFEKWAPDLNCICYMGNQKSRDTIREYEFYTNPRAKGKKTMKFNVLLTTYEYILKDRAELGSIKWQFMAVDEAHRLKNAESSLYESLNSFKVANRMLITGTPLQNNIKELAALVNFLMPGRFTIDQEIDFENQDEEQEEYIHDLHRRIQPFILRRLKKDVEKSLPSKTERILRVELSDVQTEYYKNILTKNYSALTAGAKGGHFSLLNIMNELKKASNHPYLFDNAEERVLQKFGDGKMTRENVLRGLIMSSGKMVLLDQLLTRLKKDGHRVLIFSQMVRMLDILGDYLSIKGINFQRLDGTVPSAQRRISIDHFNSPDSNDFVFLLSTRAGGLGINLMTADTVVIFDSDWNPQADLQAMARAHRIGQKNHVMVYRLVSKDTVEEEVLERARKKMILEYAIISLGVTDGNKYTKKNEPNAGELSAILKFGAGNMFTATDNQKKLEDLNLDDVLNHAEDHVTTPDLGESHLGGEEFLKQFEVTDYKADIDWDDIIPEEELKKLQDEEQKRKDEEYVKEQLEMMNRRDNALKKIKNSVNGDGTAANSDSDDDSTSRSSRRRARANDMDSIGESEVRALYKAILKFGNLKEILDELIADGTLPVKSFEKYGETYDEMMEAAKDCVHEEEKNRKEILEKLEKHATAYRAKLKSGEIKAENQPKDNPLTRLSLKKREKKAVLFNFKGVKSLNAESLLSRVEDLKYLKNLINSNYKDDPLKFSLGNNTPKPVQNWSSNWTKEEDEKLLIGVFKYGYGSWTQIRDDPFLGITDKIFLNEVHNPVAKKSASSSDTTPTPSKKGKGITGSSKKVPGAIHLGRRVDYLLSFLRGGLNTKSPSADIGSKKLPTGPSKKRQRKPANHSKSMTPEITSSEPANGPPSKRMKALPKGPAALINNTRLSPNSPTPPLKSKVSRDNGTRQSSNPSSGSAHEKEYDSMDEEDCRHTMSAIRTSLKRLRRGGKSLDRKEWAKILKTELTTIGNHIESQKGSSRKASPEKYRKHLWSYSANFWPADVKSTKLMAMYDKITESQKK

Sialic acid-binding Ig-like lectin 9 (Homo sapiens), sequence (Q9Y336 whole entry): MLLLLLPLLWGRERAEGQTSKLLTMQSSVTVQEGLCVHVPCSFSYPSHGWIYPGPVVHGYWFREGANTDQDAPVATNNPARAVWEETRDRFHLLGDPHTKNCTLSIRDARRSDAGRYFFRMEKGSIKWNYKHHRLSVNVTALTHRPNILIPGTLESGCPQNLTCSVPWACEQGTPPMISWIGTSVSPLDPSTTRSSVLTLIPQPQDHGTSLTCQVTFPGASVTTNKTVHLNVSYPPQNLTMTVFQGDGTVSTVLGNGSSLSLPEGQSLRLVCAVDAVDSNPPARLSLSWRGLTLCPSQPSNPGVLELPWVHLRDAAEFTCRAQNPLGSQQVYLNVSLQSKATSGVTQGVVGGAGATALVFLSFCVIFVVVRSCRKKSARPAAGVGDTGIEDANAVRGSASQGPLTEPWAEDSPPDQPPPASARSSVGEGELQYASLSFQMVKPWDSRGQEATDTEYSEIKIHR
Protein translocase subunit SecA (Escherichia coli (strain K12)), sequence (P10408 whole entry): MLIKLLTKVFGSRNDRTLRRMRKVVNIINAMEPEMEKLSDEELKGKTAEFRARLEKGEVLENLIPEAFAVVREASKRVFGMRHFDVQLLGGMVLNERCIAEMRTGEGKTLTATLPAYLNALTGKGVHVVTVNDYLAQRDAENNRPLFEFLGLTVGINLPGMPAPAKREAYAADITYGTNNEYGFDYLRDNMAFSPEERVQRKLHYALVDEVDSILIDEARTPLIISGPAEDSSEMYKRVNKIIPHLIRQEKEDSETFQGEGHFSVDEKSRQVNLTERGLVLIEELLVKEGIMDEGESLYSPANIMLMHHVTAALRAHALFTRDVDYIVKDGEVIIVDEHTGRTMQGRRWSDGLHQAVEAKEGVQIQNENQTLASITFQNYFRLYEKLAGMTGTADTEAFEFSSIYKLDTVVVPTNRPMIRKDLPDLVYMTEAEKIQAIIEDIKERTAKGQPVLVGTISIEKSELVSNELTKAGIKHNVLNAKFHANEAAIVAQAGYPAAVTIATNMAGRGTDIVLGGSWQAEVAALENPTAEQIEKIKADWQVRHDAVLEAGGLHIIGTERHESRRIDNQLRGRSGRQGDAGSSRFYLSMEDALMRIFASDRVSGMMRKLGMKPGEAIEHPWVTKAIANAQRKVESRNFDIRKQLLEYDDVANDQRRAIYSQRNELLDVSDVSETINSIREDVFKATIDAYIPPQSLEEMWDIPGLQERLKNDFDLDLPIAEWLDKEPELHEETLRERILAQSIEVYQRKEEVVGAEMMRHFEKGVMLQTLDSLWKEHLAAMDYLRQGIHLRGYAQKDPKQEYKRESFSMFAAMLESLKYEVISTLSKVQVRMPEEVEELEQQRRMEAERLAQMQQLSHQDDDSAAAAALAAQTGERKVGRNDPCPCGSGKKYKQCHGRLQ

In the case of `COc1ncccc1C(=O)N1CCCC(c2cc(C)[nH]n2)C1` (stereo not drawn), the Percent Effect in [1] was -4.92%; in test [2] it was 0%; in [3], -0.772%; in test [4], -1.9%; in the test with Trypanosoma cruzi it was -0.66%; in test [5], -0.802%. Besides, the Percent Effect in [6] was 1.8%; in the test filed under Homo sapiens it was 10.4%; in [7] it was 1.48%; in test [8], -6.17%; in test [9], 1.58%.
In the case of `Cc1cnn(CC(C)NCc2csc(-c3ccsc3)n2)c1` (stereo not drawn), the Percent Effect in test [1] is -3.78%; in test [2], -3.8%; in test [3], -1.07%; in test [4], 0.382%; in the test on Trypanosoma cruzi, 0.923%; in [5], -1.94%. In addition, the Percent Effect in test [6] is 28.1%; in the test filed under Homo sapiens it was 12.5%; in [7], 6.25%; in test [8] it was 12.7%; in test [9], -20.9%.
For `CN(C)C(=O)Cc1ccc(NC(=O)NC2CCCCC2)cc1`, the Percent Effect in test [1] is -1.35%; in test [2], -5.41%; in test [3], -1.19%; in [4], 3.35%; with Trypanosoma cruzi, 6.56%; in test [5] it was -2.86%. For the same compound, the Percent Effect in test [6] was 16%; in the test listed under Homo sapiens it was 11%; in test [7] it was 1.59%; in [8], 7.32%; in [9], -0.0586%.
Regarding `O=C(NCc1ccccn1)c1nnn(-c2ccc(Br)cc2)n1`, the Percent Effect is -3.5% in test [1]; 18.2% in test [2]; -2.49% in test [3]; -2.46% in test [4]; 1.68% with Trypanosoma cruzi; -5.81% in [5]. For the same compound, the Percent Effect in test [6] is 13.2%; in the test filed under Homo sapiens it was 16.1%; in test [7], 5.29%; in [8] it was 11.5%; in test [9], -12.6%.
Regarding `Cn1nnc2c1CCN(CC1CC1)C2COCc1ccccc1` (stereo not drawn), the Percent Effect in test [1] was -1.15%; in test [2], 16%; in [3] it was -5.25%; in [4], -5.75%; with Trypanosoma cruzi it was 2.36%; in test [5] it was 5.36%. In addition, the Percent Effect in [6] is 3.44%; in the test listed under Homo sapiens, -2.55%; in test [7], 9.57%; in test [8], 14.1%; in [9], -4.41%.
For `COc1ccc(CN2CCC(O)CC2)c(OC)c1`, the Percent Effect in test [1] was -2.06%; in [2], 0%; in [3] it was -1.5%; in test [4], 2.82%; in the test with Trypanosoma cruzi, 1.93%; in [5], -1.91%. In addition, the Percent Effect in test [6] is 4.83%; in the test filed under Homo sapiens, 13.4%; in test [7], 2.65%; in [8], 9.76%; in [9], -0.716%.
Consider `COc1ncccc1NC(=O)N1CCC(CN2CCOCC2)CC1`, for which the Percent Effect in test [1] is 2.03%; in test [2], 2.67%; in [3], -10.3%; in test [4], 11.1%; with Trypanosoma cruzi, 5.55%; in test [5] it was 17.7%. In addition, the Percent Effect was 7.15% in test [6]; -13.1% in the test listed under Homo sapiens; 2.73% in test [7]; 6.17% in test [8]; 0.459% in [9].
Regarding `CNC(=O)c1nc2c(s1)CCN(C(=O)Cc1ccc(OC)cc1)CC2`, the Percent Effect in [1] was -7.69%; in test [2], 5.41%; in test [3], 1.22%; in test [4], -1.04%; in the test with Trypanosoma cruzi, -1.07%; in test [5] it was -1.59%. Besides, the Percent Effect in test [6] came to 0.369%; in the test filed under Homo sapiens, 8.46%; in test [7] it was 4.32%; in [8], 0%; in [9] it was 1.61%.
